Results filed as inconclusive are left out. Unmarked numbers belong to inactive results. Active and inactive are the calls of the source. Calls come from the whole dose curve; as a rule, active = well fitted cell-killing curve with a large enough effect; inconclusive = small, poorly fitted or top-dose-only effect, or effect the other way; inactive = no such curve, though single readings can be large or run the other way. Positions of bridges follow the written chain, without caps; N, C: chain ends. Non-standard residues stand in square brackets, D forms with d. Residues, ends and D or L forms follow the SMILES beside them. ξ: configuration not given here. *: point of attachment. Octanoyl(6-Me) = CCC(C)CCCCC(=O)*; ξThr(3R) = C[C@@H](O)C(N)C(=O)O; dDab = NCC[C@@H](N)C(=O)O; Dab = NCC[C@H](N)C(=O)O
experiment: Quantitative High-Throughput drug screen in 47 multiple myeloma cell lines against the NCATS MIPE library collection: OCIMY1_PLB cell viability assay (AID 1918979); conditions: OCI-MY1 myeloma viability, CellTiter-Glo ATP, 48 h; series mostly up to 45.8 µM; viability: at the top concentration; note: nearly all actives have a fitted effect of over 35% in size
Description: PI: Beverly A. Mock Ph.D.
Laboratory of Cancer Biology and Genetics,
Center for Cancer Research, National Cancer Institute,
National Institute of Health, Bethesda, Maryland
Drug resistance and disease progression are common in multiple myeloma (MM) patients, underscoring the need for new therapeutic combinations. […] We hypothesized that effective combinations would reduce MYC expression and enhance p16 activity. […] These preclinical data identify potentially useful drug combinations for evaluation in drug-resistant MM and reveal potential mechanisms of combined drug sensitivity.
Described herein is the primary MIPE qHTS used to cherrypick compounds. Validated compounds were then further tested for potential synergistic activiy.
[1] Peat TJ, Gaikwad SM, Dubois W, Gyabaah-Kessie N, Zhang S, Gorjifard S, Phyo Z, Andres M, Hughitt VK, Simpson RM, Miller MA, Girvin AT, Taylor A, Williams D, D'Antonio N, Zhang Y, Rajagopalan A, Flietner E, Wilson K, Zhang X, Shinn P, Klumpp-Thomas C, McKnight C, Itkin Z, Chen L, Kazandijian D, Zhang J, Michalowski AM, Simmons JK, Keats J, Thomas CJ, Mock BA. Drug combinations identified by high-throughput screening promote cell cycle transition and upregulate Smad pathways in myeloma. Cancer Lett. 2023 Aug 1;568:216284. doi: 10.1016/j.canlet.2023.216284. Epub 2023 Jun 24. PMID: 37356470; PMCID: PMC10408729.
SEQUENCE No. (e.g., 1, 2, 3, etc.); […] (e.g., Cells, Incubation, Reagent, etc.); VALUE and DESCRIPTION.
1; Cells; 5 uL; white, solid bottom 1536-well Greiner assay plate.
2; Compounds; 23 nL; Kalypsis pin tool (Wako USA) equipped with a 1536-well pin head to transfer to the assay plates.
3; Incubation; 48 hours; 37C incubation.
4; Reagent;5uL; CellTiter Glo (Promega).
5; Detector; 425V; Luminescence; Viewlux PerkinElmer.
NOTES (numbers refer to Sequence numbers above)
1. The cell-based screening methods employed in this study were like those previously published. Briefly, the corresponding myeloma cell lines were screened in 1,536-well plates with 500 cells, 5-uL per well for inhibition of cell viability (assessed by measuring ATP levels with CellTiterGlo).
2. NCATS MIPE 4.0 library of approved and investigational drugs were added using the Kalypsis pin tool. Wells treated with DMSO only for 100% viability and media only for 0% viability were used as controls.
3. The assay plates were covered and incubated for 48 hours in a 37C, 5% CO2 incubator with controlled humidity.
4. After 48 hours, CellTilter-GloTM luminescent substrate mix (Promega) reagent was added to the assay plate and plates we incubated for 5 min at room temperature.
5. Signal was measured as median relative luminescence units on a ViewLux (PerkinElmer) multiplate reader.
[1] Heske CM, Davis MI, Baumgart JT, Wilson K, Gormally MV, Chen L, Zhang X, Ceribelli M, Duveau DY, Guha R, Ferrer M, Arnaldez FI, Ji J, Tran HL, Zhang Y, Mendoza A, Helman LJ, Thomas CJ. Matrix Screen Identifies Synergistic Combination of PARP Inhibitors and Nicotinamide Phosphoribosyltransferase (NAMPT) Inhibitors in Ewing Sarcoma. Clin Cancer Res. 2017 Dec 1;23(23):7301-7311. doi: 10.1158/1078-0432.CCR-17-1121. Epub 2017 Sep 12. PMID: 28899971; PMCID: PMC6636827.
Potency is the fitted concentration of half-maximal effect.

Row | Structure (SMILES) | Potency | viability
1 | O=C1NCCc2[nH]c(-c3ccncc3)cc21 | 5.9 µM (active) | –
2 | CCCCCCCCCCCCc1ccc(S(=O)(=O)Nc2nncs2)cc1 | – | 91.5%
3 | CCC(C)CCCCC(=O)N[C@@H](CCN)C(=O)NC(C(=O)N[C@H](CCN)C(=O)N[C@@H]1CCNC(=O)C([C@@H](C)O)NC(=O)[C@@H](CCN)NC(=O)[C@@H](CCN)NC(=O)[C@@H](CC(C)C)NC(=O)[C@H](Cc2ccccc2)NC(=O)[C@H](CCN)NC1=O)[C@@H](C)O (stereo partly drawn) ({Octanoyl(6-Me)}-[Dab][ξThr(3R)][dDab][dDab][Dab]F[dL][dDab][dDab][ξThr(3R)]; lactam 4-C) | – | 119%
4 | O=C(O)C=Cc1ccc(Cn2ccnc2)cc1 | – | 106%
5 | CC(C(C)N1CC(=O)NC(=O)C1)N1CC(=O)NC(=O)C1 (stereo not given) | – | 127%
6 | Oc1cc(-c2nc(-c3ccccc3)[nH]c2-c2ccncc2)ccc1Cl | 10.5 µM (active) | –
7 | C=CC(=O)Nc1ccc2ncnc(Nc3ccc(OCc4cccc(F)c4)c(Cl)c3)c2c1 | 14.8 µM (active) | –
8 | CC1(C)[C@H](O[C@H]2O[C@H](C(=O)O)[C@@H](O)[C@H](O)[C@H]2O[C@@H]2O[C@H](C(=O)O)[C@@H](O)[C@H](O)[C@H]2O)CC[C@@]2(C)[C@H]1CC[C@]1(C)[C@H]2C(=O)C=C2[C@H]3C[C@@](C)(C(=O)O)CC[C@]3(C)CC[C@]21C | – | 111%
9 | Cc1ccc([N+](=O)[O-])cc1S(=O)(=O)N(C)N=Cc1cnc2ccc(Br)cn12 | 0.0526 µM (active) | –
10 | C[C@]12C=CC(=O)N[C@@H]1CC[C@H]1[C@H]3CC[C@@H](C(=O)Nc4cc(C(F)(F)F)ccc4C(F)(F)F)[C@@]3(C)CC[C@@H]12 | – | 117%
11 | NC1=N[C@H]2[C@H](CS[C@H]2CCCCC(=O)O)N1 | – | 115% [at 23.2 µM]
12 | CC(C)(O)CC[C@@H](O)[C@](C)(O)[C@H]1CC[C@@]2(O)C3=CC(=O)[C@@H]4C[C@@H](O)[C@@H](O)C[C@]4(C)[C@@H]3CC[C@]12C | – | 114%
13 | Cn1cc(-c2ccc3ncc(Cc4ccc5ncccc5c4)n3n2)cn1 | – | 98.6%
14 | COC(=O)[C@@H]1CC2=CC(=O)CC[C@]2(C)[C@@]23O[C@@H]2C[C@@]2(C)[C@H](CC[C@@]24CCC(=O)O4)[C@@H]13 | – | 108%
15 | CC(=O)ON=C1C(c2c(O)[nH]c3cc(Br)ccc23)=Nc2ccccc21 | 26.4 µM (active) | –
16 | Cc1ccc(O)c(C(CCN(C(C)C)C(C)C)c2ccccc2)c1 (stereo not given) | – | 91.9%
17 | CN1C(C(=O)Nc2ccccn2)=C(O)c2sc(Cl)cc2S1(=O)=O | – | 132%
18 | Cn1cc(C2=C(c3c4n(c5ccccc35)CCC(CN)C4)C(=O)NC2=O)c2ccccc21 (stereo not given) | 20.9 µM (active) | –
19 | Nc1ccn(C[C@@H](CO)OCP(=O)(O)O)c(=O)n1 | – | 122% [at 23.2 µM]
20 | C[C@@H]1[C@H](C)CC[C@]2(C(=O)O)CC[C@]3(C)C(=CC[C@@H]4[C@@]5(C)C[C@@H](O)[C@H](O)[C@@](C)(CO)[C@H]5CC[C@]43C)[C@@H]12 | – | 123%

Row | Structure (SMILES) | Potency | viability
21 | CCNC(=O)Nc1ccc(-c2nc3c(c(N4CCOC[C@H]4C)n2)CCN(C2COC2)C3)cc1 | 0.469 µM (active) | –
22 | C[C@H]1O[C@H](O[C@H]2[C@H](O)[C@@H](O)[C@@H](O[C@H]3[C@H](O)[C@@H](O)C(O)O[C@H]3CO)O[C@H]2CO)[C@H](O)[C@@H](O)[C@H]1N[C@H]1C=C(CO)[C@@H](O)[C@H](O)[C@@H]1O (stereo not given in full) | – | 110%
23 | Nc1ccc(C(=O)Nc2cccc(-c3nc(N4CCOCC4)c4oc5ncccc5c4n3)c2)cn1 | 16.6 µM (active) | –
24 | CC(C)N(CC[C@H](c1ccccc1)c1cc(CO)ccc1O)C(C)C | – | 104%
25 | C#CCC(Cc1cnc2nc(N)nc(N)c2n1)c1ccc(C(=O)N[C@@H](CCC(=O)O)C(=O)O)cc1 (stereo not given in full) | – | 110%
26 | Cn1cnc2c(F)c(Nc3ccc(Br)cc3F)c(C(=O)NOCCO)cc21 | – | 84.7%
27 | CCn1c(=O)c2c(nc(C=Cc3ccc(OC)c(OC)c3)n2C)n(CC)c1=O | – | 101%
28 | C=Cc1c(C)c2cc3nc(cc4[nH]c(cc5nc(cc1[nH]2)C(C)=C5CCC(=O)O)c(CCC(=O)OC)c4C)[C@@]1(C)C3=CC=C(C(=O)OC)[C@H]1C(=O)OC | 2.35 µM (active) | –
29 | Nc1ncn([C@@H]2O[C@H](CO)[C@@H](O)[C@@H]2O)c(=O)n1 | 14.8 µM (active) | –
30 | O=C(O)CCCCCC(=O)NN=C1CCCC1 | – | 125%
31 | COc1cc(C[C@@H](CO)[C@H](CO)Cc2ccc(O)c(OC)c2)ccc1O | – | 91.3%
32 | O=c1c(O)c(-c2ccc(O)c(O)c2)oc2cc(O)ccc12 | 23.5 µM (active) | –
33 | CC[C@H]1OC(=O)[C@H](C)[C@@H](O[C@H]2C[C@@](C)(OC)[C@@H](O)[C@H](C)O2)[C@H](C)[C@@H](O[C@@H]2O[C@@H](C)C[C@H](N(C)C)[C@@H]2O)[C@](C)(O)C[C@@H](C)C(=O)[C@H](C)[C@@H](O)[C@]1(C)O | – | 116%
34 | N#CC(=Cc1ccc(O)c(O)c1)C(=O)NCc1ccccc1 | – | 90.4%
35 | CCc1cc(C(C)=NOCc2ccc(C3CCCCC3)c(C(F)(F)F)c2)ccc1CN1CC(C(=O)O)C1 | – | 83.6%
36 | COc1cc2c(cc1O)CCC1C2CC[C@@]2(C)C1CC[C@@H]2O (stereo not given in full) | 3.32 µM (active) | –
37 | CC1=C(C(=O)Nc2cc3cn[nH]c3cc2F)C(c2ccc(Cl)cc2F)N=C(c2ccnc(Cl)c2)N1 (stereo not given) | – | 76.5%
38 | NC(=O)c1cccc(-c2cccc(OC(=O)NC3CCCCC3)c2)c1 | – | 110%
39 | CC(C)c1cc(C(C)C)c(CC(=O)NS(=O)(=O)Oc2c(C(C)C)cccc2C(C)C)c(C(C)C)c1 | 20.9 µM (active) | –
40 | CC(C)n1cnc2c(NCCc3ccc(O)cc3)nc(-c3csc4ccccc34)nc21 | 20.9 µM (active) | –

— PubChem BioAssay (NCATS)
